Laboratory results from article PMC9911399, “Two distinct binding modes provide the RNA-binding protein RbFox with extraordinary sequence specificity”.
Positions count from the first letter of the chain named. Whole data set: some 16,000 sequences, median “ka relative to ugcaugu” near 0.0091, cut for the highest 2% near 0.032. For the sample, the highest values were picked, then their nearest neighbours and some sequences at random.

T1: RBFOX1 RRM (Homo sapiens, UniProt Q9NWB1 109-208)
T1 sequence: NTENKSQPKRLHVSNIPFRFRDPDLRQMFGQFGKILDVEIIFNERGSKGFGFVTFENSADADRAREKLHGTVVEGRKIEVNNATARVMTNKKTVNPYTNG

B1: GUUAUGC (DNA:RNA)
RNA: GGGAGACCGGAAUUCAGAUUGUCCGUUAUGCUUAAAUCCCGUCGUAGCCACCA
DNA 1: CAATCTGAATTCCGGTCTCCC
DNA 2: TGGTGGCTACGACGGGATT
B2: GGCAUGC (DNA:RNA)
RNA: B1 RNA with U26G, U27C
DNA 1: CAATCTGAATTCCGGTCTCCC
DNA 2: TGGTGGCTACGACGGGATT
B3: GAAUGCU (DNA:RNA)
RNA: B1 RNA with U26A, U27A, A28U, U29G, G30C, C31U
DNA 1: CAATCTGAATTCCGGTCTCCC
DNA 2: TGGTGGCTACGACGGGATT
B4: GUAUGCU (DNA:RNA)
RNA: B1 RNA with U27A, A28U, U29G, G30C, C31U
DNA 1: CAATCTGAATTCCGGTCTCCC
DNA 2: TGGTGGCTACGACGGGATT
B5: CGCAUGC (DNA:RNA)
RNA: B1 RNA with G25C, U26G, U27C
DNA 1: CAATCTGAATTCCGGTCTCCC
DNA 2: TGGTGGCTACGACGGGATT
B6: GCAUGCU (DNA:RNA)
RNA: B1 RNA with U26C, U27A, A28U, U29G, G30C, C31U
DNA 1: CAATCTGAATTCCGGTCTCCC
DNA 2: TGGTGGCTACGACGGGATT
B7: GUCAUGC (DNA:RNA)
RNA: B1 RNA with U27C
DNA 1: CAATCTGAATTCCGGTCTCCC
DNA 2: TGGTGGCTACGACGGGATT
B8: GCAUUGC (DNA:RNA)
RNA: B1 RNA with U26C, U27A, A28U
DNA 1: CAATCTGAATTCCGGTCTCCC
DNA 2: TGGTGGCTACGACGGGATT
B9: GCCAUGC (DNA:RNA)
RNA: B1 RNA with U26C, U27C
DNA 1: CAATCTGAATTCCGGTCTCCC
DNA 2: TGGTGGCTACGACGGGATT
B10: UGAGAAA (DNA:RNA)
RNA: GGGAGACCGGAAUUCAGAUUGUCCUGAGAAAUUAAAUCCCGUCGUAGCCACCA
DNA 1: CAATCTGAATTCCGGTCTCCC
DNA 2: TGGTGGCTACGACGGGATT
B11: UCCUACG (DNA:RNA)
RNA: B10 RNA with G26C, A27C, G28U, A30C, A31G
DNA 1: CAATCTGAATTCCGGTCTCCC
DNA 2: TGGTGGCTACGACGGGATT
B12: AACCACA (DNA:RNA)
RNA: B10 RNA with U25A, G26A, A27C, G28C, A30C
DNA 1: CAATCTGAATTCCGGTCTCCC
DNA 2: TGGTGGCTACGACGGGATT
B13: ACAUAGU (DNA:RNA)
RNA: B10 RNA with U25A, G26C, G28U, A30G, A31U
DNA 1: CAATCTGAATTCCGGTCTCCC
DNA 2: TGGTGGCTACGACGGGATT
B14: CGCCAUA (DNA:RNA)
RNA: B10 RNA with U25C, A27C, G28C, A30U
DNA 1: CAATCTGAATTCCGGTCTCCC
DNA 2: TGGTGGCTACGACGGGATT
B15: AUUUUUA (DNA:RNA)
RNA: B1 RNA with G25A, A28U, G30U, C31A
DNA 1: CAATCTGAATTCCGGTCTCCC
DNA 2: TGGTGGCTACGACGGGATT
B16: UGUUCCG (DNA:RNA)
RNA: B10 RNA with A27U, G28U, A29C, A30C, A31G
DNA 1: CAATCTGAATTCCGGTCTCCC
DNA 2: TGGTGGCTACGACGGGATT
B17: GCACGUG (DNA:RNA)
RNA: B1 RNA with U26C, U27A, A28C, U29G, G30U, C31G
DNA 1: CAATCTGAATTCCGGTCTCCC
DNA 2: TGGTGGCTACGACGGGATT
B18: GCACGAU (DNA:RNA)
RNA: B10 RNA with U25G, G26C, G28C, A29G, A31U
DNA 1: CAATCTGAATTCCGGTCTCCC
DNA 2: TGGTGGCTACGACGGGATT
B19: GCACACG (DNA:RNA)
RNA: B10 RNA with U25G, G26C, G28C, A30C, A31G
DNA 1: CAATCTGAATTCCGGTCTCCC
DNA 2: TGGTGGCTACGACGGGATT
B20: UCGUCCG (DNA:RNA)
RNA: B10 RNA with G26C, A27G, G28U, A29C, A30C, A31G
DNA 1: CAATCTGAATTCCGGTCTCCC
DNA 2: TGGTGGCTACGACGGGATT
B21: CGCACCG (DNA:RNA)
RNA: B1 RNA with G25C, U26G, U27C, U29C, G30C, C31G
DNA 1: CAATCTGAATTCCGGTCTCCC
DNA 2: TGGTGGCTACGACGGGATT
B22: GCACGAG (DNA:RNA)
RNA: B10 RNA with U25G, G26C, G28C, A29G, A31G
DNA 1: CAATCTGAATTCCGGTCTCCC
DNA 2: TGGTGGCTACGACGGGATT
B23: UCGCACG (DNA:RNA)
RNA: B10 RNA with G26C, A27G, G28C, A30C, A31G
DNA 1: CAATCTGAATTCCGGTCTCCC
DNA 2: TGGTGGCTACGACGGGATT
B24: GCACGUA (DNA:RNA)
RNA: B10 RNA with U25G, G26C, G28C, A29G, A30U
DNA 1: CAATCTGAATTCCGGTCTCCC
DNA 2: TGGTGGCTACGACGGGATT
B25: GCACGAA (DNA:RNA)
RNA: B10 RNA with U25G, G26C, G28C, A29G
DNA 1: CAATCTGAATTCCGGTCTCCC
DNA 2: TGGTGGCTACGACGGGATT
B26: UCGCACC (DNA:RNA)
RNA: B10 RNA with G26C, A27G, G28C, A30C, A31C
DNA 1: CAATCTGAATTCCGGTCTCCC
DNA 2: TGGTGGCTACGACGGGATT
B27: ACGCACG (DNA:RNA)
RNA: B10 RNA with U25A, G26C, A27G, G28C, A30C, A31G
DNA 1: CAATCTGAATTCCGGTCTCCC
DNA 2: TGGTGGCTACGACGGGATT
B28: CCGCACG (DNA:RNA)
RNA: B10 RNA with U25C, G26C, A27G, G28C, A30C, A31G
DNA 1: CAATCTGAATTCCGGTCTCCC
DNA 2: TGGTGGCTACGACGGGATT

Biological target: T1, RBFOX1 RRM
Experiment: EMSA; HiTS-Eq, 1 nM pool, 10 min; buffer printed only for the single-RNA assays: 10 mM Tris pH 7.5, 150 mM NaCl, 3.4 mM EDTA, 0.001% NP-40, 30 C
Settings: tags: His6 N-terminal (pET28a); label: 5' 32P
Summary of the method: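 Purified wild-type or mutant RbFox RRM at increasing concentrations was equilibrated with 1 nM of 5′-radiolabelled RNA carrying 7 randomized nucleotides for 10 min in 50 µL. Unbound RNA was separated by 8% native PAGE and sequenced. Relative association constants came from read-count changes of each RNA species compared with the control reaction, normalised to the cognate motif.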

First: B1
Second: B2
The binding signal of the first is lower: 0.0151 KA relative to UGCAUGU for the first, 0.627 KA relative to UGCAUGU for the second.

Compared with B3, B4 is lower in binding signal: 0.0201 KA relative to UGCAUGU for the first, 0.018 KA relative to UGCAUGU for the second.

First: B5
Second: B6
The binding signal of the first is higher: 0.895 KA relative to UGCAUGU for the first, 0.779 KA relative to UGCAUGU for the second.

Compared with B7, B8 is higher in binding signal: 0.0144 KA relative to UGCAUGU for the first, 0.0184 KA relative to UGCAUGU for the second.

Compared with B9, B10 is higher in binding signal: 0.0131 KA relative to UGCAUGU for the first, 0.016 KA relative to UGCAUGU for the second.

First: B11
Second: B12
The binding signal of the first is higher: 0.00598 KA relative to UGCAUGU for the first, 0.00121 KA relative to UGCAUGU for the second.

First: B13
Second: B14
The binding signal of the first is lower: 0.00187 KA relative to UGCAUGU for the first, 0.00265 KA relative to UGCAUGU for the second.

First: B15
Second: B16
The binding signal of the first is lower: 0.00169 KA relative to UGCAUGU for the first, 0.0186 KA relative to UGCAUGU for the second.

Compared with B17, B18 is lower in binding signal: 0.0821 KA relative to UGCAUGU for the first, 0.0227 KA relative to UGCAUGU for the second.

First: B19
Second: B20
The binding signal of the first is lower: 0.00843 KA relative to UGCAUGU for the first, 0.016 KA relative to UGCAUGU for the second.

First: B21
Second: B22
The binding signal of the first is lower: 0.00744 KA relative to UGCAUGU for the first, 0.0362 KA relative to UGCAUGU for the second.

First: B23
Second: B24
The binding signal of the first is higher: 0.0586 KA relative to UGCAUGU for the first, 0.0281 KA relative to UGCAUGU for the second.

First: B25
Second: B26
The binding signal of the first is higher: 0.0197 KA relative to UGCAUGU for the first, 0.0108 KA relative to UGCAUGU for the second.

First: B27
Second: B28
The binding signal of the first is lower: 0.0314 KA relative to UGCAUGU for the first, 0.0481 KA relative to UGCAUGU for the second.
